# miR-122 sensor: inhibitors of miR-122 in Huh7 cells. 340,000 compounds, 0.3% hits. Huh7 miR-122 Renilla luciferase sensor, 48 h; neutral wells = 0, positive control = 100. activation (reporter increase), % at 12.5 µM. AID 602342;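 active = mean replicate activation score at least 90 and every replicate individually at or above 90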;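 also: higher luciferase means less miR-122 activity so hits act as miR-122 inhibitors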
# EWS-Fli block: inhibitors of EWS/Fli oncoprotein transcriptional activity; A673 NR0B1-luciferase reporter, viability-normalised; inhibition, % at 12.6 µM; 350,000 compounds, 0.67% hits; AID 651661;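 active = mean inhibition of at least 50% after viability correction, with every replicate also passing that limit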;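 also: firefly luciferase signal divided by Alamar Blue viability fluorescence both relative to DMSO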
# Statin myotox sup: suppressors of simvastatin-induced myotoxicity in C2C12 myotubes; ATP luminescence, 48 h; scaled: DMSO 0, geranylgeraniol control 100; rescue of ATP level, % at 7.49 µM; 330,000 compounds, 0.78% hits; AID 602340;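 active = mean ATP rescue above about 67%, or every replicate alone reaching that limit, limit read from the data, passing the limit was not always enough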;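 also: myotubes were challenged with 10 µM simvastatin during compound exposure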
# GSIS activator: GLuc luminescence reporter in INS-1E cells, primary screen for activators of glucose-dependent secretion of insulin. INS-1E GLuc reporter insulin secretion, 2-3 h. 370,000 compounds, 0.61% hits. activation, % at 16.6 µM;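 active = lowest replicate activation of at least 40%, so every replicate reaches that level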;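 also: 0% = median of neutral control wells and 100% = median of IBMX positive control wells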
# PAX8 inh HTS: inhibitors of PAX8 transcriptional activity in RMG-I cells | RMG-I TPO-luciferase reporter, SteadyGlo, 24 h | inhibition, % at 12.6 µM | 360,000 compounds, 1.2% hits;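 active = mean replicate inhibition at least 60% with every replicate also reaching 60%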;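 also: luciferase light reporting Pax8 driven TPO promoter activity; plate controls were median of neutral control wells for no effect and mitoxantrone controls for full effect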
# Env fusion inh: blocks HIV Env-driven cell-cell fusion. HeLa-JRFL Env/CEM21 cell fusion, luciferase. inhibition, % at 12.3 µM. 360,000 compounds, 1.1% hits;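 active = mean replicate inhibition score of at least 50 and every replicate individually at or above 50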;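 also: 0% = plate neutral controls and 100% = maraviroc near 300 nM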
# The depositor's hits bear a star; ? = inconclusive; nt = not tested or not shown; [ ] = remark or other dose. Only some compounds are listed: those with a hit (about 3.1% of all), similar ones and a draw of the others.
SMILES,miR-122 sensor,EWS-Fli block,Statin myotox sup,GSIS activator,PAX8 inh HTS,Env fusion inh
Cc1noc(C)c1NC(=O)N(C)C[C@H]1OCCCC[C@H](C)Oc2ccc(NC(=O)CCC(F)(F)F)cc2C(=O)N([C@@H](C)CO)C[C@H]1C,3[16.7 µM],-1,nt,5,-1,2[16.7 µM]
O=C(C[n+]1ccccc1)c1ccc(-c2ccccc2)cc1,nt,-8,nt,0,12,8
CN1C(=O)c2cc(NC(=O)C3CCCC3)ccc2OC[C@H]2O[C@@H](CC(=O)NCC(F)(F)F)CC[C@@H]21,-2[16.7 µM],3,2,-1,5,nt
CCOC(=O)c1c(CS(=O)(=O)c2ccccc2)n(C)c2cc(Br)c(O)c(CN(C)C)c12,5,13,nt,1,16,67*
COc1ccc(-n2nc(C#N)c(Cl)cc2=O)cc1,-17,53*,nt,6,105*,-210
CN(c1ccc(Cl)cc1)c1cc(=O)n(C)c2ccccc12,-13,nt,129*,nt,nt,nt
CC(=O)Nc1ccc2c(c1)C(=O)N(C)[C@@H]1CC[C@H](CC(=O)Nc3cn(C)nc3C)O[C@@H]1CO2,4[16.7 µM],-1,-4,-7,4,16[16.7 µM]
COc1ccc(NC(=O)N(C)C[C@H]2OCCCC[C@@H](C)Oc3ccc(NC(=O)C4CCCCC4)cc3C(=O)N([C@@H](C)CO)C[C@@H]2C)cc1,10[16.7 µM],0,nt,-8,nt,-10[16.7 µM]
COc1ccc2c3c([nH]c2c1)[C@H](CO)N(Cc1ccccc1)CC31CN(C(=O)c2cccnc2)C1,nt,25,nt,23,nt,-70[16.7 µM]
C[C@H](CO)N1C[C@H](C)[C@@H](CN(C)C(=O)Nc2ccc3c(c2)OCO3)Oc2cc(C#Cc3ccncc3)ccc2S1(=O)=O,23[16.7 µM],49,-39,-17,100*,nt
Cc1nnc(NC(=O)C2CCCCC2)s1,-12,nt,2,nt,nt,65*
O=C(CSc1nnc(-c2cc3ccccc3cc2O)n1Cc1ccco1)c1ccc(F)cc1,231*,nt,28,nt,19,-23
Cc1c(CNCCc2ccccc2Cl)c(C(=O)O)c(C)n1-c1ccccc1,nt,-15,nt,-1,16,57*
O=C(C[C@@H]1CC[C@@H](NC(=O)Nc2ccccc2F)[C@H](CO)O1)NCc1ccc(-c2ccccc2)cc1,nt,-14,nt,26,12,nt
CCN1CCN(Cc2ccc(NC(=O)c3cc(NC(=O)c4cc(-c5ccc(OC)cc5)n[nH]4)cc(OC)c3)cc2C(F)(F)F)CC1,-3,51*,-75,14,?,12
CC(=O)N1CCN(c2nnnn2-c2ccccc2)CC1,-1,nt,126*,nt,nt,nt
COc1ccccc1C#Cc1ccc2c(c1)[C@H]1[C@H](CCN1S(=O)(=O)c1ccc(C)cc1)[C@H](CO)N2C,nt,nt,nt,18,nt,nt
CN1CCN(C(c2ccccc2)c2nnnn2Cc2ccccc2)CC1 (configuration not stated),-7,nt,141*,nt,nt,nt
Cc1cc2nnc(SCC(=O)NCc3ccco3)n2c2ccccc12,25,51*,nt,26,31,-63
O=C(NC1CCCC1)[C@@H]1[C@@H](CO)[C@@H]2Cn3c(ccc(C4=CCCC4)c3=O)[C@H]1N2CC1CC1,-6[16.7 µM],2,14,7,nt,nt
C[C@@H]1CN([C@H](C)CO)C(=O)c2cccc(NC(=O)c3cnccn3)c2O[C@H]1CN(C)S(C)(=O)=O,-2[16.7 µM],-2,5,11,nt,nt
CN(C)Cc1cn(CC[C@@H]2CC[C@H](N)[C@H](CO)O2)nn1,1[16.7 µM],-2,15,-4,1,63*[16.7 µM]
CC(=O)N(C)C[C@H]1Oc2cc(C#Cc3cccc(F)c3)ccc2S(=O)(=O)N([C@@H](C)CO)C[C@@H]1C,10[16.7 µM],4,-6,-29,nt,-1[16.7 µM]
CCOC(=O)c1cnc(SCC(=O)OCC(=O)NC2CCS(=O)(=O)C2)nc1N (configuration not stated),1,1,-3,42*,3,6
CSc1ncccc1C(=O)NCCc1ccccc1F,-4,-15,10,73*,-16,3
SMILES,miR-122 sensor,EWS-Fli block,Statin myotox sup,GSIS activator,PAX8 inh HTS,Env fusion inh
Cn1c(=NC(=O)CS(=O)(=O)c2ccccc2)sc2ccccc21,-11,-26,20,1,-107,-21
CCOC(=O)c1c(CSc2ccc(CC)cc2)oc2ccc(O)c(CN(C)C)c12,-3,30,-18,786,29,56*
COc1ccccc1CNC(=O)CSc1nc(-c2ccccc2)cn1N,-1,nt,-5,nt,2,-75
CCN(C[C@H]1[C@H](c2ccccc2)[C@@H](CO)N1C(C)=O)C(=O)c1cccc(F)c1,-12[16.7 µM],-4,-2,2,-4,nt
Cc1cc(NC(=O)CSc2nc3ccccc3c(=O)n2Cc2ccc(F)cc2)no1,nt,nt,nt,nt,nt,0
COc1cccc(-c2csc3ncnc(Sc4nnnn4C)c23)c1,-12,19,-36,53*,99*,-151
COc1cccc(CC(NC(C)=O)C(=O)NC2CCN(c3nc(C)cc(C)c3C#N)CC2)c1 (configuration not stated),-2,nt,118*,nt,25,0
Nc1ccc2c(c1)CC(=O)c1ccccc1S2,4,-28,-1,nt,93*,nt
COc1ccc(-n2c(-c3cc(-c4ccccc4)sc3N)n[nH]c2=S)cc1,nt,8,nt,28,1,-4
CO[C@H]1CN(C)C(=O)c2cc(NC(=O)Nc3ccc(Cl)cc3)ccc2OC[C@H](C)N(C)C[C@H]1C,nt,20,-45,-11,12,2[16.7 µM]
O=C(N[C@@H]1CC[C@H](CCn2cc(C3(O)CCCC3)nn2)O[C@H]1CO)C1CCCCC1,nt,6,2,13,0,2[16.7 µM]
C[C@H](CO)N1C[C@H](C)[C@@H](CN(C)CC2CC2)Oc2c(NC(=O)c3cnccn3)cccc2C1=O,-2[16.7 µM],-1,-11,10,nt,16[16.7 µM]
Clc1ccc(CN2CCc3c([nH]c4ccccc34)C2)cc1Cl,4,57*,-1,-18,10,2
COc1ccc2c3c([nH]c2c1)[C@@H](CO)N(S(C)(=O)=O)CC31CCN(C(=O)c2cccnc2)CC1,nt,-2,nt,5,-4,nt
C[C@H](O)C#Cc1cnc2c(c1)C(=O)N([C@H](C)CO)C[C@H](C)[C@H](CN(C)Cc1ccc(-c3ccccc3)cc1)O2,-6[16.7 µM],9,18,10,87*,-17[16.7 µM]
CC(C)CC#Cc1ccc2c(c1)O[C@@H](CN(C)S(=O)(=O)c1ccc(F)cc1)[C@H](C)CN([C@@H](C)CO)S2(=O)=O,-8[16.7 µM],27,-71,-7,81*,60*[16.7 µM]
CC(C)CNC(=O)CN(C1CCCCC1)S(=O)(=O)c1ccccc1,3,nt,102*,nt,15,-39
N#Cc1ccc(CSc2nnc(COc3ccccc3)n2-c2ccccc2)cc1,1,nt,-25,-21,nt,75*
C[C@@H]1CN([C@@H](C)CO)C(=O)c2cccc(NC(=O)Nc3ccc(C(F)(F)F)cc3)c2O[C@H]1CN(C)Cc1ccc(C(F)(F)F)cc1,13[16.7 µM],-4,13,-3,-27,76*[16.7 µM]

# Bioassay records (PubChem BioAssay)
